An excerpt weighted towards active compounds, which were near 15% of everything screened.
Sm TGR inh: blocks Schistosoma mansoni thioredoxin glutathione reductase | Q962Y6 | purified TGR, DTNB reduction, TNB absorbance 405 nm | Potency, µM (top dose mostly 114 µM), inactives show at the highest dose activity change, negative = inhibition, hits mostly inhibitors | 3% of 360,000 active; further: potency means the concentration at half of the fitted maximal effect; on the % scale 0 is the no-effect control and ±100 the full control effect; nearly all actives have a fitted effect of over 60% in size
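TGR 20 nM + NADPH 100 uM (dispensed conc.), cpd preinc 15 min RT; start with NADPH (500 uM addition) then DTNB (15 mM addition). Kinetic TNB absorbance, 405 nm filter. Four-parameter Hill fit across titration.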
Pf growth 96h: P. falciparum growth inhibition at 96 hours; 6.9% of 320,000 active; AID 504834; Potency, µM (titrated, usually from 28.7 µM), without a hit: top-dose activity change, negative = inhibition, usual class: inhibitors; P. falciparum luciferase reporter growth, 96 h; further: potency means the concentration at half of the fitted maximal effect; on the % scale 0 is the no-effect control and ±100 the full control effect
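Delayed-death screen, second-generation endpoint: infected erythrocytes, 2% hematocrit, 0.05% parasitemia final; 96 hours at 37 C, 5% CO2; luciferase detection reagent; luminescence decrease equals reduced growth.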
Pf growth 48h: P. falciparum growth inhibition at 48 hours (one generation) | P. falciparum luciferase growth in erythrocytes, 48 h | Potency, µM (titrated, usually from 28.7 µM), without a hit: top-dose activity change, negative = inhibition, hits mostly inhibitors | 5.9% of 310,000 active; further: potency means the concentration at half of the fitted maximal effect; on the % scale 0 is the no-effect control and ±100 the full control effect
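Compounds are pin-transferred into medium, infected erythrocytes (2% hematocrit, 0.1% parasitemia final) are added, and plates sit one parasite generation at 37 C in 5% CO2. Detection reagent is then added and luminescence measured.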
HCMV antiviral: blocks human cytomegalovirus replication; HFF cells, HCMV-luciferase reporter, 72 h; hits give low values; activity change, negative = inhibition, % at 57.5 µM; 4.5% of 410,000 active; in the data active means activity change below about -60%; inconclusive means no clear call, values can overlap the other calls; inactive means above about -39%; further: on the % scale 0 is the no-effect control and ±100 the full control effect
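Luciferase read-out from HCMV-luciferase-infected HFFs (MOI 1 PFU/cell) 72 h post infection at 37C; compounds added after 16 h cell attachment; activity normalized between buffer-only basal and Salinomycin (10uM) inhibitor controls.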
SARS PLpro yeast: inhibitors of SARS-CoV papain-like protease in yeast; S. cerevisiae expressing SARS-CoV PLpro, growth rescue; Potency, µM (highest dose often 32.9 µM), inactives show at the top dose activity, positive = growth rescue, hits mostly activators; 0.19% of 330,000 active; AID 485353; calls by dose curve; further: potency means the concentration at half of the fitted maximal effect; 0% is about no effect; nearly all actives have a fitted effect of over 55% in size
HCV inh: blocks hepatitis C virus | Huh7.5.1 HCVcc-Cre infection, luciferase reporter, 44 h | Potency, µM (titrated, usually from 41.8 µM), for the others: at the top dose activity change, negative = inhibition, usual class: inhibitors | AID 651820 | 3.4% of 340,000 active; further: potency means the concentration at half of the fitted maximal effect; on the % scale 0 is the no-effect control and ±100 the full control effect
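After 44 h co-culture of compound, cells and HCVcc-Cre (~0.5 moi), substrate is added for 15 min at room temperature and luciferase measured over 15 sec. Cells were seeded at 1,000/well and pre-cultured 4 h.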
An asterisk follows results filed as active; u = inconclusive; x = not tested or not shown; [ ] = another dose, or the depositor's remark. Unless noted, the call rests on the fitted dose curve; in most records, active means well fitted curve in the direction sought with a large enough effect; inconclusive means small, poorly fitted or top-dose-only effect, or another doubt; inactive means no such curve, though single readings can be large; an effect the other way counts as inactive or inconclusive.

SMILES	Sm TGR inh	Pf growth 96h	Pf growth 48h	HCMV antiviral	SARS PLpro yeast	HCV inh
O=C(Nc1nnc(Cc2ccc(F)cc2)s1)Nc1ccccc1F	-8.5%	11.7µM*	-4.5%	6.5	5.9%	-21.8%
COc1ccc(C(=O)Cc2ccc(OC)c(OC)c2)cc1	-2.4%	69.9%	x	5.9	8.2%	u
Cn1c(=O)[nH]c(=O)c2c1nc(Br)n2Cc1ccc(Cl)cc1	x	x	x	30.7	x	x
COc1cc(/C=C2/C(=O)NN(c3cccc(C)c3)C2=O)ccc1OC(=O)c1ccco1	u	4.15µM*	12.0%	102.4	15.6%	22.6%
COC(=O)N1CCCCC1c1cc(C(=O)Nc2cccc3c2CCCC3)no1 (configuration not stated)	x	x	x	-3.5	x	x
CCc1ccc(CN2CCC(Oc3ccc(C(=O)N4CCCC4)cc3)CC2)cc1	17.8%	u	9.28µM*	-21.2	7.3%	u
Clc1nc(CN2CCCCC2)nc2sc3c(c12)CCC3	22.4µM*	u	-15.7%	9.4	10.2%	u
c1ccc(C2c3c(ccc4ccccc34)Oc3ncn4nc(-c5ccco5)nc4c32)cc1 (configuration not stated)	2.4%	u	-8.5%	25.2	13.5%	u
CC1=CCC2COC(c3ccc[n+](Cc4ccccc4)c3)C1C2 (configuration not stated)	35.5µM*	-23.7%	1.47µM*	u	-6.7%	5.3%
CN1CN(C)c2cccc3cccc1c23	-7.2%	4.15µM*	u	7.3	2.2%	-10.2%
COC(=O)c1cc(C(=O)OCC(=O)Nc2ccc(N3CCOCC3)cc2)cc([N+](=O)[O-])c1	x	x	x	16.4	-7.9%	-27.2%
CCOc1ccc(NC(=O)CC2C(=O)N(c3ccccc3)C(=O)N2Cc2ccc3c(c2)OCO3)cc1 (configuration not stated)	1.4%	x	x	3.5	x	x
Cc1ccc(-n2nc3c(N4CCC(C(=O)N5CCC(C(N)=O)CC5)CC4)nnc(C)c3c2C)cc1	-7.1%	1.7%	u	-61.4*	15.2%	-8.0%
COc1cc(/C=N/Nc2nc3ccccc3[nH]2)cc(OC)c1O	-8.8%	0.928µM*	1.65µM*	59.8	-36.9%	-8.2%
c1ccc(-n2nnnc2-c2cnc(-c3ccncc3)nc2-c2cccs2)cc1	-5.7%	u	10.4µM*	-21.9	-48.0%	-24.0%
COC(=O)c1cc(=O)n(CCc2ccc(OC)cc2)c(=Nc2ccc(F)c(Cl)c2)s1	2.1%	113.8%	x	u	0.3%	u
Cc1cc(C)cc(NC(=O)c2cc(S(=O)(=O)NCCC3=CCCCC3)ccc2F)c1	0.4%	x	x	-14.1	x	x
O=C(NC1CCSc2ccccc21)c1ccc(F)c(S(=O)(=O)N2CCOCC2)c1 (configuration not stated)	39.8µM*	-58.3%	-4.8%	32.1	1.0%	x
COc1cccc(/C=N/NC(=O)c2ccoc2C)c1O	11.0%	u	u	-81.8*	0.6%	10µM*
Cc1c([N+](=O)[O-])cc(C(=O)Nc2ccc(Cc3ccncc3)cc2)cc1[N+](=O)[O-]	-0.9%	-3.6%	13.1µM*	0.8	4.8%	u
COc1ccc(NC(=O)N2c3ccc(OC)cc3[C@@H](NS(C)(=O)=O)[C@H](C)[C@H]2c2ccccc2)cc1	x	x	x	-19.8	x	x
CCOC(=O)Cn1cc(/C=C(\C#N)C(=O)N2CCOCC2)c2ccccc21	-1.9%	39.2%	18.0%	-6.6	0.0%	-3.4%
O=c1c2cc3c(nc2[nH]c(=S)n1-c1ccccc1)CCCC3	-1.5%	5.2%	5.2%	5.1	0.7%	-3.9%
Cc1ccc(S(=O)(=O)N2CCC(=O)N([C@H](COCc3ccc(Cl)c(Cl)c3)Cc3ccccc3)CC2)cc1	x	x	x	-19.9	x	x
CCN1CCN(S(=O)(=O)c2ccc(Cl)c(C(=O)Nc3ccccc3N3CCCCC3)c2)CC1	4.7%	u	u	-28.2	2.8%	12.6µM*
SMILES	Sm TGR inh	Pf growth 96h	Pf growth 48h	HCMV antiviral	SARS PLpro yeast	HCV inh
CC(=O)Nc1ccc(NC(=O)C2Cc3c(-c4cccc(F)c4)ccnc3O2)cc1 (configuration not stated)	x	x	x	-20.7	x	x
O=[N+]([O-])CC(=Nc1ccc(Cl)cc1)N/N=C\c1oc(O)c2ccccc12	12.6µM*	43.9%	x	78.6	13.8%	u
COc1ccccc1-c1cnc(C(O)c2cccc(F)c2)[nH]1 (configuration not stated)	x	x	x	11.4	x	x
COc1ccc(NS(=O)(=O)c2ccc(NC(=S)NC(=O)c3ccc(Br)cc3)cc2)nn1	39.8µM*	11.7µM*	18.8%	21.0	-13.4%	5.4%
O=C1NC(=Nc2ccccc2)S/C1=C/c1cccnc1	3.5%	28.6%	8.2%	u	2.1%	-9.8%
CC1(C)CC(=O)C2=C(C1)OC(N)=C(C#N)C2c1cccc(OC(=O)c2ccco2)c1 (configuration not stated)	-26.7%	2.94µM*	-6.2%	42.7	7.7%	20.0%
CCCN(CCC)CCNC(=O)Cn1cc2c(n1)-c1c(oc(C(=O)N3CCCC3)c1C)CC2	-9.8%	x	x	-28.7	x	x
NC(=O)CN1CCN(CCN2C(=O)c3cccc4cccc(c34)C2=O)CC1	-12.8%	21.3%	20.4%	u	6.5%	17.5%
CCC(CC)C(=O)N1N=C(c2ccc(NS(C)(=O)=O)cc2)CC1c1ccccc1 (configuration not stated)	-13.7%	u	u	0.0	1.0%	u
CC(OC(=O)c1ccccc1NCCO)C(=O)NC1CCCCC1C (configuration not stated)	0.0%	-14.1%	u	-21.4	4.3%	-6.3%
CCOC(=O)c1sc2nc3c(SCCC#N)cc(C(=O)c4cc(F)ccc4O)cn3c(=O)c2c1C	9.2%	0.828µM*	0.828µM*	0.3	9.3%	-11.7%
O=S(=O)(/N=C(\Sc1ccccc1)c1ccccc1)c1ccc(Cl)cc1	0.0%	u	32.5%	-8.2	u	-6.2%
COc1cc(OC)c(C#N)c(S(=O)(=O)Cc2ccccc2)c1	0.0%	1.3%	0.2%	-20.6	-10.2%	0.0%
Cc1ccc(-n2nc3c(=O)n(CCCC(=O)N4CCC(C(N)=O)CC4)nc(C)c3c2C)cc1	0.4%	u	10.4µM*	-21.9	2.0%	-9.5%
Cc1cccc(Cn2nnc3c(=O)[nH]c(C4CCCN(C(=O)c5ccc(C(C)(C)C)cc5)C4)nc32)c1 (configuration not stated)	-0.1%	x	x	-69.6*	x	x
O=C(NC1CCCCCCC1)c1ccc(F)c(S(=O)(=O)N2CCOCC2)c1	0.3%	u	u	-13.2	-1.9%	u
Cc1cc(NC(=O)CSCC(=O)N2CCN(c3cccc(C)c3C)CC2)no1	-17.1%	u	u	19.5	1.4%	-3.9%
C=CCNC(=O)CSc1nc2cc(C(=O)OCC)ccc2n1CC	-1.0%	10.4µM*	x	-2.7	2.2%	-17.1%
CCOC(=O)CSc1nc2c(c(=O)[nH]c(=O)n2C)n1CCc1ccccc1	-0.6%	u	5.6%	-4.0	6.8%	-22.2%
COc1ccc(OC)c(S(=O)(=O)N2CCC(C(=O)NCc3ccccn3)CC2)c1	0.6%	4.4%	-4.0%	11.7	-1.2%	15.8%
Cc1ccc(-n2nc3c(=O)n(CCCC(=O)N4CCC(C)CC4)nc(C)c3c2C)cc1	-0.3%	-0.5%	u	u	-2.2%	-16.2%
Cc1ccc(-c2nc(CN(Cc3cnn(C)c3)C(C)C)c(C)o2)o1	u	7.38µM*	-6.0%	-26.1	1.1%	0.5%
Cc1ccc(C(=O)N2CC(C)OC(C)C2)cc1[N+](=O)[O-] (configuration not stated)	-3.2%	u	16.6%	u	0.8%	-0.8%
O=C(COc1ccccc1-c1ccccc1)NN=C1CCCC1	-3.6%	u	-17.3%	-8.2	0.0%	-15.7%

Screening results deposited in PubChem BioAssay by National Center for Advancing Translational Sciences (NCATS).
